From PubChem BioAssay (Tox21)
Values without a mark were called inactive. Records with an inconclusive call do not appear. A call without a number means that no potency is given here. Activity calls are given as the source filed them. Unless noted, the call rests on the fitted dose curve; in most records, active means well fitted curve in the direction sought with a large enough effect in the repeat runs; inconclusive means weak or mixed curves; inactive means no such curve, though single readings can be large; an effect the other way counts as inactive or inconclusive.

Key:
[1] = target: Thyrotropin receptor (Homo sapiens) (UniProt P16473); test: qHTS assay to identify small molecule antagonists of the thyroid stimulating hormone receptor (TSHR) signaling pathway (AID 1259385; calls by dose curve; further: nearly all actives have a fitted effect of over 20% in size)
Sequence of Thyrotropin receptor (Homo sapiens) (P16473 whole entry, looked up): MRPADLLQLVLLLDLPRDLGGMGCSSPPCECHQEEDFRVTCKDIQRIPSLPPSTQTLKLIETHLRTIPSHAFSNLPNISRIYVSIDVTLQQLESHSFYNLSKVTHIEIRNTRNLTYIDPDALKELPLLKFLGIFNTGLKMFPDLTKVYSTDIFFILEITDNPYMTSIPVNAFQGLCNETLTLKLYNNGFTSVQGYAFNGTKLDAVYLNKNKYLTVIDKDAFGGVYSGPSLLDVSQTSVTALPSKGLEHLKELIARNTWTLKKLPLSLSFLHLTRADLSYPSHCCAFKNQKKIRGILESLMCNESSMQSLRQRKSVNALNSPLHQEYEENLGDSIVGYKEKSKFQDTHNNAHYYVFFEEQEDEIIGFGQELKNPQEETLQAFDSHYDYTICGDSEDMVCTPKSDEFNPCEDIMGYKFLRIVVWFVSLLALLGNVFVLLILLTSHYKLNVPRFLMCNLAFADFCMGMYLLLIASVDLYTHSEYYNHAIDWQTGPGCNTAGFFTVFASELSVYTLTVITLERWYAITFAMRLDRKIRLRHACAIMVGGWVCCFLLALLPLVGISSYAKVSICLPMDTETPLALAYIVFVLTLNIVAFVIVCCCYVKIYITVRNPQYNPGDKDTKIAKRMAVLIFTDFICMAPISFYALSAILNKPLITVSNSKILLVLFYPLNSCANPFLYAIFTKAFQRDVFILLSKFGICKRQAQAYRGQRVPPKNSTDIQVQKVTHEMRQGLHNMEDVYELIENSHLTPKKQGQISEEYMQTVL
In short: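 TSHR-HEK293 cells (800/well) plated 18 h, then compounds with Ro20-1724 and TSH at 1.5 ng/mL final, 30 min at room temperature. cAMP quantified by HTRF (cAMP-d2/anti-cAMP-cryptate, 1 h); 15 concentrations in triplicate.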

[2] = qHTS assay to identify small molecule agonists of the estrogen receptor alpha (ER-alpha) signaling pathway in the presence of an antagonist - cell viability counter screen (AID 1259386);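 further: series mostly up to about 92 µM; cells exposed to compounds for 22 h at 37 °C before the viability read; nearly all actives have a fitted effect of over 30% in size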
In short: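 The test measures whether compounds kill ER-alpha reporter cells (VM7Luc4E2) under antagonist co-treatment (ICI-182,780, 10.0nM). Fluorescence from CellTiter-Fluor is read after a 22hr exposure.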

[3] = target: Progesterone receptor (Homo sapiens) (UniProt P06401); test: qHTS assay to identify small molecule agonists of the progesterone receptor (PR) signaling pathway (AID 1346784; calls by dose curve; further: nearly all actives have a fitted effect of over 30% in size)
Sequence of Progesterone receptor (Homo sapiens) (P06401 whole entry, looked up): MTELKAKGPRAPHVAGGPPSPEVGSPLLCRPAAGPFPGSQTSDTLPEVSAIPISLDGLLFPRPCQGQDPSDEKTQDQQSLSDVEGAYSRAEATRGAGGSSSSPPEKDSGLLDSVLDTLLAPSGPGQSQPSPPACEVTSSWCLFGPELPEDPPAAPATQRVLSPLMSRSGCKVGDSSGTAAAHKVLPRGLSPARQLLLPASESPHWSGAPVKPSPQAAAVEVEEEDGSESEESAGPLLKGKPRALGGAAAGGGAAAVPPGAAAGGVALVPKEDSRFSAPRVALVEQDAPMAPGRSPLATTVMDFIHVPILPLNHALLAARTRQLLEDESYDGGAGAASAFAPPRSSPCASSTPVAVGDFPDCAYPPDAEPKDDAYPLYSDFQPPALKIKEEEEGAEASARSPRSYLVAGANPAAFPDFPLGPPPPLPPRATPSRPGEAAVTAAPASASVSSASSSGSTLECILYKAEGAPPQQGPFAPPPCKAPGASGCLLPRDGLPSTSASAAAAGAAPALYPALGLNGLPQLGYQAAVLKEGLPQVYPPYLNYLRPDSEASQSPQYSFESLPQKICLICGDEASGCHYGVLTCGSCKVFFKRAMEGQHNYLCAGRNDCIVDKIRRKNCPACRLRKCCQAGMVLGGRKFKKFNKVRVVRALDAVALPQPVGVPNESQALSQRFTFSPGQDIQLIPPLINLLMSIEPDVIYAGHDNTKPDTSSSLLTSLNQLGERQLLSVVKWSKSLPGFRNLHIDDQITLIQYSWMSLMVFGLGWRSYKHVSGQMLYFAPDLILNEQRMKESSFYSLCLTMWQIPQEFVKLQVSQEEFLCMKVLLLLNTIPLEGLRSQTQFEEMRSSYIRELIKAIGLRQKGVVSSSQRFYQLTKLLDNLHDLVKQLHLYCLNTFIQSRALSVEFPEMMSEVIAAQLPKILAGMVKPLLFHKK
In short: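 Agonist mode, quantitative HTS format in a HEK 293T line expressing a UAS-controlled beta-lactamase reporter; 16 hr compound exposure at 37C in 2% charcoal-stripped FBS, then LiveBLAzer B/G FRET fluorescence.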

[4] = target: Progesterone receptor (Homo sapiens) (UniProt P06401); test: qHTS assay to identify small molecule antagonists of the progesterone receptor (PR) signaling pathway (AID 1346795; active means well fitted inhibition curve with a large enough effect in the signal ratio in the repeat runs, not every such curve was filed as active; the % refers to the signal ratio)
In short: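 HEK293T PR-UAS-bla reporter cells in charcoal-stripped serum (2%) received compound after a 6 hr settling period, followed by R5020 agonist at 1 nM final; 16 hr incubation preceded the FRET substrate step and fluorescence measurement.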

[5] = qHTS assay to identify small molecule antagonists of the progesterone receptor (PR) signaling pathway - cell viability counter screen (AID 1346798); further: series mostly up to about 92 µM; nearly all actives have a fitted effect of over 50% in size
In short: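 Same-well multiplex: after 16 hr at 37C with compound and R5020 stimulation, HEK293T cells carrying a UAS-bla reporter received LiveBLAzer substrate (2 hr RT), then CellTiter-Glo (30 min RT) for luminescent viability.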

[6] = qHTS assay to identify small molecule agonists of the progesterone receptor (PR) signaling pathway - cell viability counter screen (AID 1346799; calls by dose curve; further: nearly all actives have a fitted effect of over 45% in size)
In short: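 Counter screen for cytotoxicity: compound-treated PR-UAS-bla HEK293T cells (16 hr, 37C, 5% CO2) were assayed with CellTiter-Glo, luminescence measured after 30 min at room temperature.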

[7] = qHTS assay to identify small molecule antagonists of the TGF-beta/Smad signaling pathway - cell viability counter screen (AID 1346824); further: nearly all actives have a fitted effect of over 50% in size
In short: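 SBE-bla HEK 293T cells, incubated overnight, then compound plus 0.25 ng/mL TGF-beta1 (stock added) for 5 hr at 37 C. Viability was read in the same wells by CellTiter-Glo luminescence after 30 min at room temperature.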

[8] = qHTS assay to identify small molecule agonists of the TGF-beta/Smad signaling pathway - cell viability counter screen (AID 1346829); further: top concentration of the series differs between compounds; nearly all actives have a fitted effect of over 45% in size
In short: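 After overnight seating at 37 C and 5% CO2, reporter cells got compounds for 5 hr and FRET substrate for 2 hr; cell viability then came from CellTiter-Glo luminescence.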

[9] = target: Thyrotropin-releasing hormone receptor (Homo sapiens) (UniProt P34981); test: qHTS assay to identify small molecule antagonists of the thyrotropin-releasing hormone receptor (TRHR) signaling pathway (AID 1346877; active means well fitted inhibition curve with a large enough effect in the repeat runs, not every such curve was filed as active; further: series mostly up to about 51 µM)
Sequence of Thyrotropin-releasing hormone receptor (Homo sapiens) (P34981 whole entry, looked up): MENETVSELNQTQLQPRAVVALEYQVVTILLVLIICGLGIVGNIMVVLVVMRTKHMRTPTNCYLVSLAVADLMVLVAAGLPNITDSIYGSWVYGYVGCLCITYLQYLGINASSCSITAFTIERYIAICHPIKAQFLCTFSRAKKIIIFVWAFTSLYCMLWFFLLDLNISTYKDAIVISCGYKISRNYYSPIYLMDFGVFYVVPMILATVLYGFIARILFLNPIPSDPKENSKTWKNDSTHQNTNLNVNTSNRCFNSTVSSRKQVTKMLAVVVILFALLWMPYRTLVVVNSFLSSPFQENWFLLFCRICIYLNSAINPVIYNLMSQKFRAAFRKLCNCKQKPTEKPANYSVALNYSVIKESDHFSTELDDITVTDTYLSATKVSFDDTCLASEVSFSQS
In short: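 Overnight-plated (18 h, 37 °C) HEK293 cells expressing TRHR were dye-loaded 2 h, treated with compound, then stimulated with TRH at 1 nM final. Fluorescence intensity was captured every second for 3 min.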

[10] = target: Thyrotropin-releasing hormone receptor (Homo sapiens) (UniProt P34981); test: qHTS assay to identify small molecule agonists of the thyrotropin-releasing hormone receptor (TRHR) signaling pathway (AID 1346891; calls by dose curve;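 further: HEK293 cells expressing TRHR with calcium dye readout; series mostly up to about 58 µM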)
In short: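 Agonist-mode calcium mobilisation screen: TRHR-transfected HEK293 cells cultured overnight (18 h), dye-loaded for 2 h at 37 °C, exposed to compounds, and monitored by fluorescence for 3 min.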

[11] = Human pregnane X receptor (PXR) small molecule agonists, qHTS cell viability counter screen (AID 1346977); further: nearly all actives have a fitted effect of over 50% in size
In short: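 Measures live-cell protease fluorescence (CellTiter-Fluor) in PXR-Luc HepG2 cells treated 24hr with compounds at 37C. Cells had 5hr to attach before pin transfer of DMSO solutions.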

[12] = Caspase-3/7 induction in HepG2 cells by small molecules, qHTS assay (AID 1346978); further: nearly all actives have a fitted effect of over 15% in size
In short: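 Wild-type HepG2 cells, 2,000/well, settled 5 hr at 37 C and 5% CO2, then compound-treated for 17 hr; caspase-3/7 activity read by luminescent Caspase-Glo 3/7 after 30 min at room temperature.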

[13] = Caspase-3/7 induction in CHO-K1 cells by small molecules, qHTS cell viability counter screen (AID 1346979); further: nearly all actives have a fitted effect of over 35% in size
In short: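 In the same wells as the caspase read, viability of compound-treated wild-type CHO-K1 cells was assessed using CellTiter-Fluor, added after 16hr at 37C and measured by fluorescence following 1hr further incubation.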

[14] = Caspase-3/7 induction in CHO-K1 cells by small molecules, qHTS assay (AID 1346980); further: nearly all actives have a fitted effect of over 15% in size
In short: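 Wild-type CHO-K1 cells exposed to compounds for 17hr at 37 C, 5% CO2. Caspase-3/7 activity then measured by Caspase-Glo 3/7 luminescence after 30min at room temperature.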

[15] = Caspase-3/7 induction in HepG2 cells by small molecules, qHTS cell viability counter screen (AID 1346981); further: series mostly up to about 92 µM; nearly all actives have a fitted effect of over 30% in size
In short: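 Treatment of HepG2 cells with DMSO-delivered compounds ran 16 hr at 37 C following a 5-hr pre-incubation of 2,000 cells/well. CellTiter-Fluor fluorescence, read after 1 hr, served as the viability measure in a qHTS format.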

[16] = target: Nuclear receptor subfamily 1 group I member 2 (Homo sapiens) (UniProt O75469); test: Human pregnane X receptor (PXR) small molecule agonists, qHTS assay (AID 1346982); further: nearly all actives have a fitted effect of over 35% in size; further: potency means the concentration at half of the fitted maximal effect
Sequence of Nuclear receptor subfamily 1 group I member 2 (Homo sapiens) (O75469 whole entry, looked up): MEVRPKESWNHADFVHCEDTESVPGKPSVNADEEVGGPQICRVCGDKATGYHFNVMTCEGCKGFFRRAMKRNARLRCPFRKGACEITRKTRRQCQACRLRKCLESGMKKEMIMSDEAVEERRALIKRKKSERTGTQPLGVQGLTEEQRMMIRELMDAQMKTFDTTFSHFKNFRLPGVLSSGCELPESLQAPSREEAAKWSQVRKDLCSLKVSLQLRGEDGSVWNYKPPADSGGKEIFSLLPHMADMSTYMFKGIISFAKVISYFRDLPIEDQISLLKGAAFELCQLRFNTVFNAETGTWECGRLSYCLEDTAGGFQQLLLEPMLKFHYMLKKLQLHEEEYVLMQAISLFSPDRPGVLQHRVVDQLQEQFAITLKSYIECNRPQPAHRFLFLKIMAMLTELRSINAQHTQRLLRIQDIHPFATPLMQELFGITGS
In short: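 Stable HepG2 line reporting PXR-mediated CYP3A4 expression via luciferase. Treatment: 24 hr with compounds in DMSO at 37 C. Detection: ONE-Glo luminescence.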

[17] = target: Nuclear receptor subfamily 1 group I member 2 (Rattus norvegicus) (UniProt Q9R1A7); test: Rat pregnane X receptor (rPXR) activation by small molecules, qHTS assay (AID 1346983); details: rPXR luciferase reporter cells, One-Glo luminescence, 24 h; max activation: active compounds read high; further: nearly all actives have a fitted effect of over 20% in size
Sequence of Nuclear receptor subfamily 1 group I member 2 (Rattus norvegicus) (Q9R1A7 whole entry, looked up): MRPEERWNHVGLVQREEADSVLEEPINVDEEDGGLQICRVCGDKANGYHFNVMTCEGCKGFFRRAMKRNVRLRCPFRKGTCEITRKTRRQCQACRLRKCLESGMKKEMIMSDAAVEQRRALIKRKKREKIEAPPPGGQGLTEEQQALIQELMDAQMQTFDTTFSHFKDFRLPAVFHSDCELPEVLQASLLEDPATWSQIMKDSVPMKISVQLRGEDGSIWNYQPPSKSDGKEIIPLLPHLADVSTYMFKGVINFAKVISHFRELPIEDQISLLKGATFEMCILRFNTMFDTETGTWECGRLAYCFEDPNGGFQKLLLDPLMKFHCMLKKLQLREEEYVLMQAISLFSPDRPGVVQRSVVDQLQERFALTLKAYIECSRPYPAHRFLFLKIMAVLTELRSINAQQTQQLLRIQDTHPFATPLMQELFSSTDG
In short: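 Cell-based rPXR activation assay: rPXR cells, 2,000 per well, rested 5hr at 37 C, then exposed to compounds in DMSO for 24 hr at 37 C. Luciferase activity read by One-Glo luminescence after 30 min at room temperature.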

[18] = target: Nuclear receptor subfamily 1 group I member 2 (Homo sapiens) (UniProt O75469); test: CYP3A4 induction through human pregnane X receptor (PXR) by small molecules, qHTS assay (AID 1346984); further: nearly all actives have a fitted effect of over 40% in size
In short: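 After 24 h at 37C with compound, DPX-2 cells (HepG2, co-transfected PXR response element and CYP3A4 promoter-luciferase) got 3uM final P450-Glo Luciferin-IPA for 3 h; One-Glo luminescence followed.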

[19] = target: Nuclear receptor subfamily 1 group I member 2 (Homo sapiens) (UniProt O75469); test: Human pregnane X receptor (PXR) activation by small molecules, qHTS assay (AID 1346985); further: nearly all actives have a fitted effect of over 40% in size
In short: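 DPX-2 cells (HepG2 co-transfected with a PXR response element and a CYP3A4-promoter luciferase construct) were seeded at 2,000 per well, rested 5 hr at 37C, then exposed to DMSO-dissolved compounds for 24 hr. Activation was read as luciferase luminescence.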

[20] = qHTS assay to identify small molecule agonists of the TGF-beta/Smad signaling pathway (AID 1346859; active means well fitted activation curve with a large enough effect in the signal ratio in the repeat runs, not every such curve was filed as active; the % refers to the signal ratio; further: series mostly up to about 77 µM)
In short: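 Smad-responsive beta-lactamase reporter cells (HEK 293T) received compounds from DMSO stocks after overnight attachment, were incubated 5 hr, then treated 2 hr with FRET substrate before dual-emission fluorescence measurement (405 nm excitation).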

SMILES | Potency [1] | Potency [2] | Potency [3] | Potency [4] | Potency [5] | Potency [6] | outcome [7] | outcome [8] | outcome [9] | Potency [10] | Potency [11] | Potency [12] | Potency [13] | outcome [14] | Potency [15] | Potency [16] | max activation [17] [%] | Potency [18] | Potency [19] | outcome [20]
CC(=O)N(CC(O)CN(C(C)=O)c1c(I)c(C(=O)NCC(O)CO)c(I)c(C(=O)NCC(O)CO)c1I)c1c(I)c(C(=O)NCC(O)CO)c(I)c(C(=O)NCC(O)CO)c1I (configuration not stated) | inactive | inactive | inactive | inactive | inactive | inactive | inactive | inactive | inactive | inactive | inactive | inactive | inactive | inactive | inactive | inactive | -0.58 | inactive | inactive | 
O=C1CCCCCCCCCCC(=O)OCCO1 | inactive | inactive | inactive | inactive |  | inactive | inactive | inactive | inactive | inactive | inactive | inactive | inactive | inactive |  | inactive |  |  |  | inactive
Cc1c(C(=O)NCCO)[n+](=O)c2ccccc2n1[O-] | inactive | inactive | inactive | inactive | inactive | inactive | inactive | inactive | inactive | inactive | inactive | inactive | inactive | inactive | inactive | inactive | -3.05 | inactive | inactive | 
CCCC(CCC)(C(=O)OCC)C(=O)OCC | inactive | inactive | inactive | inactive | inactive | inactive |  | inactive | inactive | inactive | inactive | inactive | inactive | inactive | inactive | inactive |  |  |  | inactive
O=C1CCC(C2CCCCC2)CC1 | inactive | inactive | inactive | inactive | inactive |  | inactive | inactive | inactive | inactive | inactive | inactive | inactive | inactive | inactive |  |  |  |  | inactive
CC(C)=CCCC(C)CCOC=O (configuration not stated) | inactive | inactive | inactive | inactive | inactive | inactive | inactive | inactive |  | inactive | inactive | inactive | inactive | inactive |  | inactive |  |  |  | 
O=C(O)C(=O)Cc1c[nH]c2ccccc12 | inactive | inactive | inactive | inactive | inactive | inactive | inactive | inactive | inactive | inactive | inactive |  | inactive | inactive | inactive | 30.6 µM (active) |  |  |  | 
CCN(CC)CC1CCCCN1CC(=O)N1c2ccccc2C(=O)Nc2cccnc21 (configuration not stated) | inactive | inactive | inactive | inactive | inactive | inactive | inactive | inactive | inactive | inactive | inactive | inactive | inactive | inactive | inactive | inactive | -0.899 | inactive | inactive | 
